Only a selection was taken, and hits are over-represented in it overall.
TDP1 cell noCPT = qHTS for Inhibitors of human tyrosyl-DNA phosphodiesterase 1 (TDP1): qHTS in cells in absence of CPT; Potency, µM (top dose mostly 46.2 µM), for the others: at the highest dose activity change, negative = growth inhibition, usual class: inhibitors; actives 15% (n = 420,000); DT40 Tdp1-/- hTDP1 cells, no CPT, ATP luminescence, 48 h; also: potency is read from the fitted curve at half-maximal effect; nearly all actives have a fitted effect of over 55% in size
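Stably hTDP1-transfected Tdp1-null chicken DT40 cells were treated with library compounds minus camptothecin and grown for at least 48 hr at 37 °C, after which cellular ATP was quantified by luminescence.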
DT40 TDP1 CPT = qHTS for Inhibitors of human tyrosyl-DNA phosphodiesterase 1 (TDP1): qHTS in cells in presence of CPT | actives 12% (n = 420,000) | chicken DT40 Tdp1-/-;hTDP1 cells + 20 nM CPT, ATP luminescence, 48 h | Potency, µM (doses to about 46.2 µM), without a hit: top-dose activity change, negative = growth inhibition, hits mostly inhibitors; also: potency is read from the fitted curve at half-maximal effect; nearly all actives have a fitted effect of over 55% in size
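Chicken DT40 Tdp1-/- cells stably complemented with human TDP1 were seeded at 400 cells/well in medium containing 20 nM camptothecin, exposed to pin-transferred compounds, and grown at 37 °C for at least 48 hr. Viability was read as ATP luminescence.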
IL1B secr inh = qHTS for Inhibitors of Inflammasome Signaling: IL-1-beta AlphaLISA Primary Screen. activity change, % at 57.5 µM. actives 4.7% (n = 360,000). THP-1 LPS/ATP IL-1B secretion, AlphaLISA, 16 h; stronger effect = lower value. AID 743279, 2014; in the data active = activity change below about -50%; inconclusive = mostly about -30% to -49%
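THP-1 cells pretreated 1 hr with compounds (up to 57.5 uM final), then stimulated with LPS (250 ng/mL final) plus ATP (1.25 mM final); secreted IL-1B measured by AlphaLISA after 16 hr, decreased signal indicating inhibition.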
HT1080-NT tox = qHTS for induction of synthetic lethality in tumor cells producing 2HG: qHTS for the HT-1080-NT fibrosarcoma cell line; HT-1080-NT fibrosarcoma viability, CellTiter-Glo ATP luminescence, 48 h; Potency, µM (highest dose often 46.1 µM), for inactives: top-dose activity, negative = less viability, hits mostly cytotoxic; actives 1.6% (n = 360,000); AID 686970, 2013;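 also: NT is the 2HG producing partner of a matched IDH1 knockdown line; potency is read from the fitted curve at half-maximal effect; 0% = DMSO-treated cells and -100% = media-only wells without cells; nearly all actives have a fitted effect of over 55% in size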
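Compounds were tested in concentration-response format on HT-1080-NT cells for 48 hours at 37 degrees C. Cell viability came from CellTiter-Glo luminescence; curves were classified by r2, response magnitude and activity.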
HT1080 IDH1KD tx = qHTS for induction of synthetic lethality in tumor cells producing 2HG: qHTS for the HT-1080-IDH1KD cell line. actives 2% (n = 360,000). HT-1080 IDH1 knockdown viability, ATP luminescence, 48 h. Potency, µM (top dose mostly 46.1 µM), for inactives: at the highest dose activity, negative = toxicity, actives largely listed as cytotoxic;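 also: potency is read from the fitted curve at half-maximal effect; 0% = DMSO wells and -100% = cell-free medium wells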
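Luminescent ATP read-out (CellTiter-Glo, 10 min at room temperature) after 48 h compound exposure at 37 °C gave viability of IDH1-knockdown HT-1080 cells. Activity was normalised to DMSO and cell-free wells, then fitted as concentration-response curves.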
ALOX12 inh = Primary qHTS assay for inhibitors of human arachidonate 12S-lipoxygenase (ALOX12): Round 2. actives 1.1% (n = 580,000). Potency, µM (top dose mostly 108 µM), for the others: top-dose activity change, negative = inhibition, actives largely listed as inhibitors. purified 12hLO, xylenol orange hydroperoxide absorbance. AID 1671190, 2021; also: potency is read from the fitted curve at half-maximal effect
Target sequence (P18054 whole entry, looked up): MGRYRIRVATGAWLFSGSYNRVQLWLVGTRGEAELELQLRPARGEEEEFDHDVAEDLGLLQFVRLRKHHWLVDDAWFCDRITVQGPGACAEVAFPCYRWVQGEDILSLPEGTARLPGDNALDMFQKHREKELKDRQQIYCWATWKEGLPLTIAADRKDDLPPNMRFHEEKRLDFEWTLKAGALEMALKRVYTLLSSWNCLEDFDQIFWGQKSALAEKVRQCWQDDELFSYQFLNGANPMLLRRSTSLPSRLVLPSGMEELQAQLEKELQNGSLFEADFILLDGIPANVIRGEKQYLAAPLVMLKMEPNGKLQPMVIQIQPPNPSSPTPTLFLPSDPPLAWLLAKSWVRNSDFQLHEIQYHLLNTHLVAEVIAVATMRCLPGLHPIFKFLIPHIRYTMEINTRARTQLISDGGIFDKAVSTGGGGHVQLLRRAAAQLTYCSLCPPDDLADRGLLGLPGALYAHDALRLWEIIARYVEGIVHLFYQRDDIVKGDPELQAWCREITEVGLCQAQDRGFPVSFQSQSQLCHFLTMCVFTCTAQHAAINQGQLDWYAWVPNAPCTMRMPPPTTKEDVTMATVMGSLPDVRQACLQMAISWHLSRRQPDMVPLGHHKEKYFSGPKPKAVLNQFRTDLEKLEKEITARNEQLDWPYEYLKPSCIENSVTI
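Purified human 12hLO (150 nM final) in 25 mM Hepes, 0.01% Triton X-100, pH 7.0 was preincubated 15 min at room temperature with compound. Then 40 uM arachidonic acid was added, 30 min. Hydroperoxide was read by Fe-XO absorbance ratio 573/405 nm.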
* = called active by the depositor; ? = inconclusive; / = not tested or not shown; ! = a repeat was not active; [ ] = remark or other dose. Unless noted, calls follow the shape of the dose curve; as a rule, active = well fitted curve in the direction sought with a large enough effect; inconclusive = small, poorly fitted or top-dose-only effect, or another doubt; inactive = no such curve, though single readings can be large; an effect the other way counts as inactive or inconclusive. Unless noted, % is scaled to controls: 0 for no effect and ±100 for the full control effect.

SMILES | TDP1 cell noCPT | DT40 TDP1 CPT | IL1B secr inh | HT1080-NT tox | HT1080 IDH1KD tx | ALOX12 inh
CCOc1ccc(N2C(=O)/C(=C\c3cccs3)C(=O)NC2=S)cc1 | ? | ? | -99* | ? | -17% | ?
O=C1CC(N2CCC(n3c(=O)[nH]c4ccccc43)CC2)C(=O)N1Cc1ccccc1 (configuration not stated) | -10% | -4% | -12 | 2% | 0% | 0%
Cc1c(C(=O)O)cc(-c2ccccc2)n1Cc1ccccc1 | -3% | 5% | 0 | -10% | -9% | -5%
CCC(c1nnnn1C1CCCC1)N1CCC2(CC1)C(=O)NCN2c1ccccc1 (configuration not stated) | -24% | ? | -15 | 16% | 4% | -9%
O=C(CN1CCN(CC(=O)Nc2ccc(OCc3ccccc3)cc2)CC1)Nc1ccc(F)cc1 | ? | ? | -27 | ? | ? | 19%
Nc1cccc(-c2cn(C[C@H]3CC4CCN3C[C@@H]4C(=O)NCc3ccccc3)nn2)c1 (some centres not stated) | / | / | / | / | / | 43%[176 µM]
CC1=C(O)C(=O)C=C2C1=CC=C1C2(C)CCC2(C)C3CC(C)(C(=O)O)CCC3(C)CCC12C (configuration not stated) | 1µM* | 1.3µM* | -57* | 4.6µM* | 1.6µM* | 4.5µM*
CC(C)COP(=O)(OCC(C)C)C(Nc1ccccc1)c1ccccc1 (configuration not stated) | ? | ? | -58* | 18µM* | ? | ?
CCCS(=O)(=O)NC[C@H]1C[C@@H]2CCN1C[C@@H]2CC | / | / | / | / | / | 56%[176 µM]
COc1ccc(N2CCN(C(=O)CCCCCn3c(=S)[nH]c4ccc(N5CCOCC5)cc4c3=O)CC2)cc1 | 2.9µM* | 4.1µM* | -22 | -22% | -18% | 22%
Cn1cc([N+](=O)[O-])c(C(=O)Nc2ccc3c(C(F)(F)F)cc(=O)oc3c2)n1 | 2% | 1% | -95* | ? | ? | 0%
Cc1noc(C)c1COc1ccc(CC(=O)N2CCN(CC(=O)N3CCOCC3)CC2)cc1 | / | / | / | / | / | -37%
Fc1cccc(-c2ccc3c(c2)CN(C(=S)NCCc2ccccc2)Cc2cnnn2-3)c1 | ? | ? | -57* | ? | -22% | -18%
COc1cccc(C(=O)N2CCC3(CC2)c2nccn2-c2ccccc2CN3C)c1OC | / | / | / | / | / | 42%
Cc1c(N=Cc2c(O)n(Cc3ccccc3)c(=O)[nH]c2=O)c(=O)n(-c2ccccc2)n1C | -11% | 2% | -72* | 0% | -6% | -1%
Cc1ccc(-n2c(/C=C/c3cccs3)nc3ccccc3c2=O)cc1C | ? | ? | / | / | / | 1%
O=C1CCCCC1CN1CCCCC1 (configuration not stated) | -30% | ? | / | / | / | -6%
CCCN1CCN(Cc2cc(C(C)=O)ccc2OC)CC1 | / | / | / | / | / | 10%
Cc1ncc2c(n1)C[C@@H]1CC[C@H]2N1C(=O)Nc1ccc2c(c1)OCCO2 | / | / | / | / | / | 49%
COc1ccc(CN2CCCC(C(=O)c3ccc(Cl)cc3)C2)c(OC)c1 (configuration not stated) | 18µM* | ? | -68* | ? | 9.2µM* | -5%
CCOC(=O)c1ccccc1C(=O)OCC | 0% | 4% | 21 | / | / | 3%
CCN(CC)C(=O)c1ccc2c(c1)C1C(Cl)C(Sc3ccccc3[N+](=O)[O-])CC1C(C(=O)O)N2 (configuration not stated) | 21µM* | ? | ? | -16% | -14% | /
Cc1ccc(-c2cc(-c3ccc(C)cc3)[n+](-c3ccc(C(=O)[O-])cc3)c(-c3ccc(C)cc3)c2)cc1 | ? | ? | 21 | -17% | -15% | ?
Cc1ccc(-n2nc3c(N4CCC(C(=O)NCc5ccccc5Cl)CC4)nnc(C)c3c2C)cc1 | 5.8µM* | 15µM* | / | / | / | ?
CC(=O)c1cccc(-c2ccnc3c2CC(C(=O)NCCc2ccccc2)O3)c1 (configuration not stated) | 3.7µM* | 4.6µM* | 93 | ? | ? | 3%
SMILES | TDP1 cell noCPT | DT40 TDP1 CPT | IL1B secr inh | HT1080-NT tox | HT1080 IDH1KD tx | ALOX12 inh
Cc1c(O)c(O)cc2c1CC=C1[C@]3(C)CC[C@]4(C)CC[C@@](C)(C(=O)O)CC4[C@]3(C)CC[C@]12C (some centres not stated) | 4.1µM* | 7.3µM* | / | / | / | /
COC1C(O)C(C)O[C@@H](OC2CC[C@@]3(C)C4CC[C@]5(C)C(C6=CC(=O)OC6)CC[C@@]5(O)C4CC[C@@H]3C2)C1O (some centres not stated) | 0.65µM* | 1µM* | / | / | / | /
O=C(CCN1CCN(c2ccccc2)CC1)c1ccc(Br)cc1 | 5.8µM* | 9.2µM* | -17 | 5% | 1% | 0%
O=C(O)c1cccc2c1NC(c1cccc([N+](=O)[O-])c1)C1CC(Sc3ccccc3[N+](=O)[O-])C(Cl)C21 (configuration not stated) | ? | ? | -28 | -19% | ? | 8.9µM*
COC1C=CC23c4cc5c(cc4CN(CC2O)C3C1)OCO5 (configuration not stated) | 1.3µM* | 2.1µM* | / | / | / | /
C#CCOCCOCCOCCNc1nc(N2CCN(C(=O)CCCCCCCCCCNC(=O)[C@H]([C@@H](C)CC)n3cc(CCCCN=C(N)N)nn3)CC2)nc(N2CCN(C(=O)CCCCCCCCCCNC(=O)[C@H](CO)n3cc(CCCCCN)nn3)CC2)n1 | 21µM* | 15µM* | -73* | ? | ? | /
O=C1NCCCCCCN[C@H]2CCC[C@@H]12 | / | / | / | / | / | 21%
CCOc1cc2c(cc1OCC)-n1cccc1C(c1cccc([N+](=O)[O-])c1)NC2 (configuration not stated) | 18µM* | 23µM* | -16 | -10% | 0% | ?
Cn1cc(CN2CCN(C(=O)Cc3ccsc3)CC2)ccc1=O | / | / | / | / | / | 13%
N[C@H](CCP(=O)(O)O)C(=O)O | 6% | 2% | / | / | / | 3.5µM*!
COc1ccccc1Cc1c(-c2ccc(F)cc2)nc2cc(C)c(Br)c(C)n12 | 23µM* | ? | 26 | -13% | -22% | -12%
CC(C)(C)OC(=O)COc1cc(OCC(=O)OC(C)(C)C)c2c(=O)cc(-c3ccccc3)oc2c1 | 18µM* | ? | -67* | ? | ? | -12%
C=C[C@H]1CN2CC[C@H]1C[C@@H]2CNC(=O)Nc1cccc(C#N)c1 | / | / | / | / | / | 18%[176 µM]
COC[C@H]1CCCN1C[C@H]1CN2CC[C@H]1C[C@@H]2CNC(=S)Nc1ccc(-n2cccn2)cc1 | / | / | / | / | / | 28%

Screening data: PubChem, National Center for Advancing Translational Sciences (NCATS)
